# According to the supplement of paper PMC8728848:
# The sample as a whole holds a higher share of the strongest signals than the screen did.
# Assays:
# Assay in all cases: glycan array binding signal (z-score within array); higher = stronger binding
# Settings in all cases: glycan notation: IUPAC condensed, linker removed
# [1] = biological target: Fuc(a1-2)Gal(b1-3)GalNAc(b1-3)Gal
# Summary of the method: (§1)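 Glycan array data came from 3228 arrays in the Consortium for Functional Glycomics database, and only arrays with an available protein sequence were kept. Glycan names were put into IUPAC-condensed notation, and columns mapping to the same glycan were averaged. The binding signal is a within-array Z-score, averaged across arrays of one protein sequence run at different concentrations or buffers and across linkers. A negative Z-score can be read as non-binding.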
# Fuc(a1-2)Gal(b1-3)GlcNAc = biological target: Fuc(a1-2)Gal(b1-3)GlcNAc
# Summary of the method: as §1
# Fuc(a1-2)Gal(b1-4)Glc = biological target: Fuc(a1-2)Gal(b1-4)Glc
# Summary of the method: as §1
# [2] = biological target: Fuc(a1-2)Gal(b1-4)GlcNAc(b1-3)Gal(b1-4)GlcNAc
# Summary of the method: as §1
# [3] = biological target: Fuc(a1-2)Gal6S(b1-4)GlcNAc
# Summary of the method: as §1
# Fuc(b1-3)GlcNAc = biological target: Fuc(b1-3)GlcNAc
# Summary of the method: as §1
# [4] = biological target: Gal(a1-3)[Gal(a1-4)]Gal(b1-4)GlcNAc
# Summary of the method: as §1
# [5] = biological target: Gal(b1-3)GalNAc(b1-4)Gal(b1-4)Glc
# Summary of the method: as §1
# [6] = biological target: Gal(b1-3)GlcNAc(b1-2)Man(a1-3)[Gal(b1-3)GlcNAc(b1-2)Man(a1-6)]Man(b1-4)GlcNAc(b1-4)GlcNAc
# Summary of the method: as §1
# [7] = biological target: Gal(b1-3)GlcNAc(b1-3)Gal(b1-4)Glc
# Summary of the method: as §1
# [8] = biological target: Gal(b1-4)GalNAc(a1-3)[Fuc(a1-2)]Gal(b1-4)GlcNAc
# Summary of the method: as §1
# [9] = biological target: Gal(b1-4)GlcNAc(b1-3)Gal(b1-3)GlcNAc
# Summary of the method: as §1
# [10] = biological target: Gal3S(b1-3)[Fuc(a1-4)]GlcNAc
# Summary of the method: as §1
# Gal6S(b1-4)Glc6S = biological target: Gal6S(b1-4)Glc6S
# Summary of the method: as §1
# GalNAc(a1-3)Gal = biological target: GalNAc(a1-3)Gal
# Summary of the method: as §1
# GlcA(b1-3)GlcNAc = biological target: GlcA(b1-3)GlcNAc
# Summary of the method: as §1
# GlcA(b1-6)Gal = biological target: GlcA(b1-6)Gal
# Summary of the method: as §1
# [11] = biological target: GlcNAc(b1-2)Gal(b1-3)GalNAc
# Summary of the method: as §1
# GlcNAc(b1-3)Gal = biological target: GlcNAc(b1-3)Gal
# Summary of the method: as §1
# GlcNAc(b1-3)Gal(b1-4)Glc = biological target: GlcNAc(b1-3)Gal(b1-4)Glc
# Summary of the method: as §1
# [12] = biological target: Man(a1-2)Man(a1-2)Man(a1-3)Man
# Summary of the method: as §1
# [13] = biological target: Man(a1-3)[Man(a1-6)]Man(a1-6)[Man(a1-2)Man(a1-3)]Man(b1-4)GlcNAc(b1-4)GlcNAc
# Summary of the method: as §1
# [14] = biological target: Neu5Ac(a2-3)Gal(b1-4)GlcNAc(b1-2)Man(a1-3)[GlcNAc(b1-2)Man(b1-4)GlcNAc(b1-2)Man(a1-6)]Man(b1-4)GlcNAc(b1-4)GlcNAc
# Summary of the method: as §1
# [15] = biological target: Neu5Ac(a2-3)Gal(b1-4)[Fuc(a1-3)]GlcNAc(b1-3)Gal(b1-4)GlcNAc
# Summary of the method: as §1
# [16] = biological target: Neu5Ac(a2-3)Gal(b1-4)[Fuc(a1-3)]GlcNAc(b1-3)Gal(b1-4)[Fuc(a1-3)]GlcNAc(b1-3)Gal(b1-4)[Fuc(a1-3)]GlcNAc
# Summary of the method: as §1
# [17] = biological target: Neu5Gc(a2-3)Gal(b1-4)GlcNAc
# Summary of the method: as §1
# [18] = biological target: Neu5Gc(a2-6)Gal(b1-4)GlcNAc
# Summary of the method: as §1
binder,measurement,setting,value
"SLLPI (Homo sapiens), Q8IXA5 (protein) MVSALRGAPLIRVHSSPVSSPSVSGPRRLVSCLSSQSSALSQSGGGSTSAAGIEARSRALRRRWCPAGIMLLALVCLLSCLLPSSEAKLYGRCELARVLHDFGLDGYRGYSLADWVCLAYFTSGFNAAALDYEADGSTNNGIFQINSRRWCSNLTPNVPNVCRMYCSDLLNPNLKDTVICAMKITQEPQGLGYWEAWRHHCQGKDLTEWVDGCDF",glycan array binding signal (z-score),[1],1.93
same,glycan array binding signal (z-score),Fuc(a1-2)Gal(b1-3)GlcNAc,-0.188
same,glycan array binding signal (z-score),Fuc(a1-2)Gal(b1-4)Glc,0.145
same,glycan array binding signal (z-score),[2],0.263
same,glycan array binding signal (z-score),[3],0.21
same,glycan array binding signal (z-score),Fuc(b1-3)GlcNAc,-0.512
same,glycan array binding signal (z-score),[4],0.947
same,glycan array binding signal (z-score),[5],-0.063
same,glycan array binding signal (z-score),[6],0.777
same,glycan array binding signal (z-score),[7],0.044
same,glycan array binding signal (z-score),[8],-0.332
same,glycan array binding signal (z-score),[9],-0.37
same,glycan array binding signal (z-score),[10],-0.205
same,glycan array binding signal (z-score),Gal6S(b1-4)Glc6S,1.85
same,glycan array binding signal (z-score),GalNAc(a1-3)Gal,1.65
same,glycan array binding signal (z-score),GlcA(b1-3)GlcNAc,0.16
same,glycan array binding signal (z-score),GlcA(b1-6)Gal,-0.073
same,glycan array binding signal (z-score),[11],-0.634
same,glycan array binding signal (z-score),GlcNAc(b1-3)Gal,0.2
same,glycan array binding signal (z-score),GlcNAc(b1-3)Gal(b1-4)Glc,0.579
same,glycan array binding signal (z-score),[12],3.65
same,glycan array binding signal (z-score),[13],1.02
same,glycan array binding signal (z-score),[14],4.44
same,glycan array binding signal (z-score),[15],0.654
same,glycan array binding signal (z-score),[16],0.311
same,glycan array binding signal (z-score),[17],-0.286
same,glycan array binding signal (z-score),[18],-0.251
